# What was measured:
# Test in all cases: DAPPL (digital affinity profiling via proximity ligation, sequencing); 10 mM Tris-HCl pH 7.5, 50 mM NaCl, 1 mM DTT, 4% glycerol, room temperature, 30 min; GST-TFs on glutathione beads, 16-mer random dsDNA library, 0.1% formaldehyde crosslink after washing; high values mean tight binding
# [1] = target: T1, FLI1 (Homo sapiens, UniProt Q01543 1-452); details: protein: recombinant; tags: N-terminal GST; dsDNA, one strand shown
# T1 sequence: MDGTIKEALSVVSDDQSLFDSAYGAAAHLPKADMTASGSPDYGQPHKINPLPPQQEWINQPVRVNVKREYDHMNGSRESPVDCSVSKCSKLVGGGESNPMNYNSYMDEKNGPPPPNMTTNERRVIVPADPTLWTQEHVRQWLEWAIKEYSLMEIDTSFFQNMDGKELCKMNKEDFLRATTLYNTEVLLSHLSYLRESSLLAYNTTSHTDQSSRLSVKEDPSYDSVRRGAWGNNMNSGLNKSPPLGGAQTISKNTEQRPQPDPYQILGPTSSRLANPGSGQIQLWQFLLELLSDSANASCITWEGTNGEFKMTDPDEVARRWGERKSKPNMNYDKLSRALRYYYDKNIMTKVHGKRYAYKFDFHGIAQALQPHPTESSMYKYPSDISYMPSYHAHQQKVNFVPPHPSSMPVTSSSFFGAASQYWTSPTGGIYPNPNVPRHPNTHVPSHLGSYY
# In short: (§1)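 GST fusions of human transcription factors were expressed in yeast and captured with glutathione beads. Once given DNA barcodes and pooled alongside a tag-only sample, they were incubated for 30 min at room temperature with 200 nmole of a random double-stranded 16-mer DNA library in Tris/NaCl/DTT/glycerol buffer, then washed, crosslinked (0.1% formaldehyde), proximity-ligated, PCR-amplified and sequenced on an Illumina NextSeq500. The binding signal of each hexamer is its read frequency for a factor divided by its frequency for the tag-only sample.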
# [2] = target: T2, ELK1 (Homo sapiens, UniProt P19419 1-428); details: protein: recombinant; tags: N-terminal GST; dsDNA, one strand shown
# T2 sequence: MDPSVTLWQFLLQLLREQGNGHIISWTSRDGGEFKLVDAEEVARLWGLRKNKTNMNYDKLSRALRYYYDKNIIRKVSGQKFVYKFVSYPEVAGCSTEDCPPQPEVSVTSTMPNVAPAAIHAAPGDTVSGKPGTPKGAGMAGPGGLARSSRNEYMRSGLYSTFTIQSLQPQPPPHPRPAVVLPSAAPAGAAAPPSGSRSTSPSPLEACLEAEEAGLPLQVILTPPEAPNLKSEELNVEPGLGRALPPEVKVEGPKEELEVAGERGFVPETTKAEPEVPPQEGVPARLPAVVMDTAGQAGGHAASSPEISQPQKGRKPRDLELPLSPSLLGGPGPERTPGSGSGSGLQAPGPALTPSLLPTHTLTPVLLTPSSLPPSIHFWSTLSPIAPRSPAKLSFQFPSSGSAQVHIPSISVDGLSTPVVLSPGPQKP
# In short: as §1
# [3] = target: T3, GABPA (Homo sapiens, UniProt Q06546 1-454); details: protein: recombinant; tags: N-terminal GST; dsDNA, one strand shown
# T3 sequence: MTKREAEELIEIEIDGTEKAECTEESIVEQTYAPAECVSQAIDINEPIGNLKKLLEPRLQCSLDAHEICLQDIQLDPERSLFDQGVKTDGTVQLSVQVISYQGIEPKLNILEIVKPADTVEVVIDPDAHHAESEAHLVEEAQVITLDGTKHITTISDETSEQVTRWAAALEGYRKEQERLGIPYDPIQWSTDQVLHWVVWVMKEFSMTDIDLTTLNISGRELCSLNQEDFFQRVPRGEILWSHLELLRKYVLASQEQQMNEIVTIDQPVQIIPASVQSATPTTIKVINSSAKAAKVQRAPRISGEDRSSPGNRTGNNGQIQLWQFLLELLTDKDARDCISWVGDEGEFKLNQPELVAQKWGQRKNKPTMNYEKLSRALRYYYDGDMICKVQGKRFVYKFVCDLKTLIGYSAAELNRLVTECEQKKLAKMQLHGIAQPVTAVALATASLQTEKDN
# In short: as §1
# [4] = target: T4, ERG (Homo sapiens, UniProt P11308 1-479); details: protein: recombinant; tags: N-terminal GST; dsDNA, one strand shown
# T4 sequence: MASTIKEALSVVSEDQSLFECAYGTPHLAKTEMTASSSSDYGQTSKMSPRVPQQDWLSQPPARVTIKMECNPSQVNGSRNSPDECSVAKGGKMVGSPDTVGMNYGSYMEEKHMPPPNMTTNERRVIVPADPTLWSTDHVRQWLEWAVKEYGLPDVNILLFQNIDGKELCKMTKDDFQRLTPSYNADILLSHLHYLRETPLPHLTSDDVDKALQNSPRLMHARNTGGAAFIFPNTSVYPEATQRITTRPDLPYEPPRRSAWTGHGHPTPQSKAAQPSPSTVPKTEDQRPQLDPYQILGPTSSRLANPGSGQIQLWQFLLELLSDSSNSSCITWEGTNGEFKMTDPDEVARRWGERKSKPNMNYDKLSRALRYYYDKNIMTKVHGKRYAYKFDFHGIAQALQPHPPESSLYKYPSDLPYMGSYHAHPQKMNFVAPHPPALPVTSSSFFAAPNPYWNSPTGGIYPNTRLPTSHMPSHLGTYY
# In short: as §1
# [5] = target: ELF1 (Homo sapiens, UniProt P32519 1-619); details: protein: recombinant; tags: N-terminal GST; dsDNA, one strand shown
# Sequence of ELF1 (P32519 whole entry): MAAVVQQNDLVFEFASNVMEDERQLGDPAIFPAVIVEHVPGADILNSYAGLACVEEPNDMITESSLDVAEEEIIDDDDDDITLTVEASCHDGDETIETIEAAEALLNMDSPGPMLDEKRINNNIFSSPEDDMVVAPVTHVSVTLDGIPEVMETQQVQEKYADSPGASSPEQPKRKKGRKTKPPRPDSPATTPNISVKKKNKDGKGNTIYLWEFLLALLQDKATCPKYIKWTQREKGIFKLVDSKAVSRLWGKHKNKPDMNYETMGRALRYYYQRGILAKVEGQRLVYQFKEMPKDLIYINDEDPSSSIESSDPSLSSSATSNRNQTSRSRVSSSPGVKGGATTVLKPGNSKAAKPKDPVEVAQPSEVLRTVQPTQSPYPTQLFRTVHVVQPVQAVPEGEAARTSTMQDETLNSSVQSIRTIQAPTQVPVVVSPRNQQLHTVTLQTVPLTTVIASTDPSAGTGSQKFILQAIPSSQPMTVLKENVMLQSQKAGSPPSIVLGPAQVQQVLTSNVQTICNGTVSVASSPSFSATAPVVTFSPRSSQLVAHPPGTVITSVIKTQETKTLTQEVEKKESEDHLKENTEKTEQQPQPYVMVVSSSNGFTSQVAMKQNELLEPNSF
# In short: as §1
# [6] = target: T5, EHF (Homo sapiens, UniProt Q9NZC4 1-300); details: protein: recombinant; tags: N-terminal GST; dsDNA, one strand shown
# T5 sequence: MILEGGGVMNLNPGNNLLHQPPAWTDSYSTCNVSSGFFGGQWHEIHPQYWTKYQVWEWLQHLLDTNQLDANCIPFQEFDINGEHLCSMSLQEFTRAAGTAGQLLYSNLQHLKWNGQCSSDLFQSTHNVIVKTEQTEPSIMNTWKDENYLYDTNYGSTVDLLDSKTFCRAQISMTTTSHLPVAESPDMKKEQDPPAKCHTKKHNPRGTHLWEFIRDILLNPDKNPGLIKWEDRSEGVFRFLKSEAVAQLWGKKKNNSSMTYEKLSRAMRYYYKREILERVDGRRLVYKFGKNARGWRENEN
# In short: as §1
# [7] = target: SPI1 (Homo sapiens, UniProt P17947 1-270); details: protein: recombinant; tags: N-terminal GST; dsDNA, one strand shown
# In short: as §1
# [8] = target: SPIB (Homo sapiens, UniProt Q01892 1-262); details: protein: recombinant; tags: N-terminal GST; dsDNA, one strand shown
# Sequence of SPIB (Q01892 whole entry): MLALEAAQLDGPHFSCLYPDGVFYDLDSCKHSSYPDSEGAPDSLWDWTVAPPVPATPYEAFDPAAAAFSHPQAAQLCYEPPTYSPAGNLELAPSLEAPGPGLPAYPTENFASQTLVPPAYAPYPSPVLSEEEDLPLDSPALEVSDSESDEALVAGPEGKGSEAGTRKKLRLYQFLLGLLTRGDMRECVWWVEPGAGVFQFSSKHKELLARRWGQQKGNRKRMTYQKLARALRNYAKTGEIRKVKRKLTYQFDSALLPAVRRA
# In short: as §1
# [9] = target: T6, ELK3 (Homo sapiens, UniProt P41970 1-407); details: protein: recombinant; tags: N-terminal GST; dsDNA, one strand shown
# T6 sequence: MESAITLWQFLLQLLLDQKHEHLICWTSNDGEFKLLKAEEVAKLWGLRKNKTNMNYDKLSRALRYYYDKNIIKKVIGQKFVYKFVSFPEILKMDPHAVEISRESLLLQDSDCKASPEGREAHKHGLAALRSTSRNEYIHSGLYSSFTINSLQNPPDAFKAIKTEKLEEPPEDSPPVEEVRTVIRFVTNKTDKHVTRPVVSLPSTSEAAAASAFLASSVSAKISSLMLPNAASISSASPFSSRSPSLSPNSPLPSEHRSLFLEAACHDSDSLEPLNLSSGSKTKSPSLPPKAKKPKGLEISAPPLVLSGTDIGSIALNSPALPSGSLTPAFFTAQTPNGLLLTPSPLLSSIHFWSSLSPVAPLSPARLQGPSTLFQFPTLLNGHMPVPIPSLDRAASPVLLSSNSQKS
# In short: as §1
# [10] = target: T7, FEV (Homo sapiens, UniProt Q99581 1-238); details: protein: recombinant; tags: N-terminal GST; dsDNA, one strand shown
# T7 sequence: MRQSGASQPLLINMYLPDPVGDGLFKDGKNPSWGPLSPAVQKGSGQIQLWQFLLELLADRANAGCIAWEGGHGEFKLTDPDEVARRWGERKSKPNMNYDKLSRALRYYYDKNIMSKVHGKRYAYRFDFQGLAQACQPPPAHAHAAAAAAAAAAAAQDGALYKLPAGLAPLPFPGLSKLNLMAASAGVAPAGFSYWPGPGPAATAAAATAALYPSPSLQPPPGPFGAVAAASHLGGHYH
# In short: as §1
# [11] = target: ETV5 (Homo sapiens, UniProt P41161 1-510); details: protein: recombinant; tags: N-terminal GST; dsDNA, one strand shown
# Sequence of ETV5 (P41161 whole entry): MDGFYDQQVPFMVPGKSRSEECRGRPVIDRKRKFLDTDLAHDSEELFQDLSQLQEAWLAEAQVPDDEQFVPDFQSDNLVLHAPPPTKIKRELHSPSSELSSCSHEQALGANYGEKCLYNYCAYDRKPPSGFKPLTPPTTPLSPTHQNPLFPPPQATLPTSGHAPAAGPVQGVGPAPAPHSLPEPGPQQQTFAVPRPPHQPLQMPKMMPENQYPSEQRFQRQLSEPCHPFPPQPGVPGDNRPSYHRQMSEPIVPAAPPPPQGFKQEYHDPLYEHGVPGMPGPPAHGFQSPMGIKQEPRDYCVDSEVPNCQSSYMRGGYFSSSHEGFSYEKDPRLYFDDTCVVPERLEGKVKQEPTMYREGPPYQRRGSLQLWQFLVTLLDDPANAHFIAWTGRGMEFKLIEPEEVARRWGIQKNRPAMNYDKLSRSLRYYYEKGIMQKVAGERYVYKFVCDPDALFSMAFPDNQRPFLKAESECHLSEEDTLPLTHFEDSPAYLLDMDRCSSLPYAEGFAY
# In short: as §1
# [12] = target: HSF1 (Homo sapiens, UniProt Q00613 1-529); details: protein: recombinant; tags: N-terminal GST; chain copies: 3; dsDNA, one strand shown
# Sequence of HSF1 (Q00613 whole entry): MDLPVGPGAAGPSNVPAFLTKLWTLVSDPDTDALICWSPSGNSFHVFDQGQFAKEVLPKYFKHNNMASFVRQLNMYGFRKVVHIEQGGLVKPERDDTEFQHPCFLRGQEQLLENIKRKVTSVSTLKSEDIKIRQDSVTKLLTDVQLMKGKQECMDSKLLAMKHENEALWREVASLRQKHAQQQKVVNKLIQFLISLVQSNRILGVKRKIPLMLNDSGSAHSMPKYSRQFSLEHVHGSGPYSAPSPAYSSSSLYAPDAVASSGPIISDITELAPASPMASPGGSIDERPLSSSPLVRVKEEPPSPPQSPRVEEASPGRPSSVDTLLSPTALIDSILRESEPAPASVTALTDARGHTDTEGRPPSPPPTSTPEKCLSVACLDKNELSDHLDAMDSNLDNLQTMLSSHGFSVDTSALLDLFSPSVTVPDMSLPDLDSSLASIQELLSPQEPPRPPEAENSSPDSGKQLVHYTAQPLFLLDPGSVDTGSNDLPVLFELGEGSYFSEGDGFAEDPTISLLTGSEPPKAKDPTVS
# In short: as §1
# [13] = target: T8, SPIC (Homo sapiens, UniProt Q8N5J4 1-248); details: protein: recombinant; tags: N-terminal GST; dsDNA, one strand shown
# T8 sequence: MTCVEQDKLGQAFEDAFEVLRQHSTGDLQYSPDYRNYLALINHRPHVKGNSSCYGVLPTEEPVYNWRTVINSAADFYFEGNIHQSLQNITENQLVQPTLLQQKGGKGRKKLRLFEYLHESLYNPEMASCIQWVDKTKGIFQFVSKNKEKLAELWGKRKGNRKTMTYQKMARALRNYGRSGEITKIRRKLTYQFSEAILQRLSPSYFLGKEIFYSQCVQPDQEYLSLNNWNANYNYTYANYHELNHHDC
# In short: as §1
# [14] = target: ELF4 (Homo sapiens, UniProt Q99607 1-663); details: protein: recombinant; tags: N-terminal GST; dsDNA, one strand shown
# Sequence of ELF4 (Q99607 whole entry): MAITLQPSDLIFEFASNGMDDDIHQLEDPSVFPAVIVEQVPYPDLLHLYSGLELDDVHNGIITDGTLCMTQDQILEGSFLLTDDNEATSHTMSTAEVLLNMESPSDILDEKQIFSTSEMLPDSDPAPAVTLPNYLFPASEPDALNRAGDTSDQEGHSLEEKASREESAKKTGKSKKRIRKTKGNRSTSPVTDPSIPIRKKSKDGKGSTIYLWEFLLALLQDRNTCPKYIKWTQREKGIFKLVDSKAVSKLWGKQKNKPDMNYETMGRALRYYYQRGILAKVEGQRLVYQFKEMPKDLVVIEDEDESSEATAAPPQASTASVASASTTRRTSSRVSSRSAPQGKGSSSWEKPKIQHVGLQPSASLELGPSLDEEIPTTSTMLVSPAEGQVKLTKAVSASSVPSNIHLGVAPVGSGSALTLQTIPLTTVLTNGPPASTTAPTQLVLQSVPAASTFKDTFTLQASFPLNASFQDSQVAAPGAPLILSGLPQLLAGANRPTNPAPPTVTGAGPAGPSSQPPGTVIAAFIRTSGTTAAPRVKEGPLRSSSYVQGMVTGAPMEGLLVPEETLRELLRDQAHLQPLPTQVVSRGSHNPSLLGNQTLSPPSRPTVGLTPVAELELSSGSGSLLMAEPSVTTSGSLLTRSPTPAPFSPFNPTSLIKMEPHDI
# In short: as §1
# [15] = target: T9, ELK4 (Homo sapiens, UniProt P28324-2 1-405); details: protein: recombinant; tags: N-terminal GST; dsDNA, one strand shown
# T9 sequence: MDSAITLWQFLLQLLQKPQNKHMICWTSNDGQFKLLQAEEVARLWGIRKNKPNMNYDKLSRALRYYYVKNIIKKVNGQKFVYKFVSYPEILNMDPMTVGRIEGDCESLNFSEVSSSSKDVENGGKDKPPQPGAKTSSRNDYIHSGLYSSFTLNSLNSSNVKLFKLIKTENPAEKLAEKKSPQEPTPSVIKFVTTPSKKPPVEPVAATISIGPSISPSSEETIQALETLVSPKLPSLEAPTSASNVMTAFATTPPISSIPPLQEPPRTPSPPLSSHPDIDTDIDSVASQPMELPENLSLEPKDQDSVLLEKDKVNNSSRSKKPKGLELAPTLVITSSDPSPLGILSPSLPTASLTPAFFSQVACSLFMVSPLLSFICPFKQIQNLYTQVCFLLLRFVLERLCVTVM
# In short: as §1
# [16] = target: T10, ETV2 (Homo sapiens, UniProt O00321 1-342); details: protein: recombinant; tags: N-terminal GST; dsDNA, one strand shown
# T10 sequence: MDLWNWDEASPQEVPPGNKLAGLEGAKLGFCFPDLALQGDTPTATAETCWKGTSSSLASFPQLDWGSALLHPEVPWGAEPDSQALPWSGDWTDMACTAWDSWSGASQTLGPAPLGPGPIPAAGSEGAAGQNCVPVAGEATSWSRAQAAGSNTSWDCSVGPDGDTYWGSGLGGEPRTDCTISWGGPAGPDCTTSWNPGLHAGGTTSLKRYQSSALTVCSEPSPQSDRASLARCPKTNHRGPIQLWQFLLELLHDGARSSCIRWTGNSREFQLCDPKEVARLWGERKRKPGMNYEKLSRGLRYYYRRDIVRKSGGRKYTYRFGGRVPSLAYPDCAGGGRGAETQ
# In short: as §1
# [17] = target: T11, ELF3 (Homo sapiens, UniProt P78545 1-371); details: protein: recombinant; tags: N-terminal GST; dsDNA, one strand shown
# T11 sequence: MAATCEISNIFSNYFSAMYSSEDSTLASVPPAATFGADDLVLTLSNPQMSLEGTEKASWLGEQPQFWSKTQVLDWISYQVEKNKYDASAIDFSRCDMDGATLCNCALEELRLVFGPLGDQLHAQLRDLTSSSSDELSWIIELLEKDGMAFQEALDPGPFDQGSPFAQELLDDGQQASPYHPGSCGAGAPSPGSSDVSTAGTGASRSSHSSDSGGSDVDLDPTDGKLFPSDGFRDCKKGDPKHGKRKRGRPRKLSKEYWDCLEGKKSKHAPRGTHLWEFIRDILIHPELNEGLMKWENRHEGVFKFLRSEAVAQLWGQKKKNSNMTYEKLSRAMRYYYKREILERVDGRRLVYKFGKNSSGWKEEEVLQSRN
# In short: as §1
# [18] = target: CRX (Homo sapiens, UniProt O43186 1-299); details: protein: recombinant; tags: N-terminal GST; dsDNA, one strand shown
# Sequence of CRX (O43186 whole entry): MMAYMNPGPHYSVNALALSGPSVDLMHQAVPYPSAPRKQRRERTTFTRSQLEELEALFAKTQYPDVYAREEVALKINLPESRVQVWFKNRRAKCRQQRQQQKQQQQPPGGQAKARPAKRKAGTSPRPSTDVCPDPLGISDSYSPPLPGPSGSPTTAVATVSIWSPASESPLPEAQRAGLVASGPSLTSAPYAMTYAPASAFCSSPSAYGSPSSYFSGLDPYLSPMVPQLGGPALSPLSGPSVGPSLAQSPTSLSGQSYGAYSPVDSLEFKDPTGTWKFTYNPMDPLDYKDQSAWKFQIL
# In short: as §1
# [19] = target: ETV1 (Homo sapiens, UniProt P50549 1-477); details: protein: recombinant; tags: N-terminal GST; dsDNA, one strand shown
# Sequence of ETV1 (P50549 whole entry): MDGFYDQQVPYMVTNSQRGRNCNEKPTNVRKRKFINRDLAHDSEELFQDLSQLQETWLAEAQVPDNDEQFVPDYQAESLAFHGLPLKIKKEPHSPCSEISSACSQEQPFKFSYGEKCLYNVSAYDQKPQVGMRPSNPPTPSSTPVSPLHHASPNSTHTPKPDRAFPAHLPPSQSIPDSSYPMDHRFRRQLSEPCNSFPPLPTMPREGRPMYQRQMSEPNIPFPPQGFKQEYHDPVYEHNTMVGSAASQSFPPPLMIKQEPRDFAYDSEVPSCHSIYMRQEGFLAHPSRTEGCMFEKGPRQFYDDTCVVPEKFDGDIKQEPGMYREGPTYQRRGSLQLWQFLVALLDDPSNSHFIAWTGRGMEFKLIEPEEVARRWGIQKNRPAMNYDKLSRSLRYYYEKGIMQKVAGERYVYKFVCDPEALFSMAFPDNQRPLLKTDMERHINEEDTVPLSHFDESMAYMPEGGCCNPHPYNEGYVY
# In short: as §1
sequence,measurement,setting,value
TATGCA,binding signal,[1],"1.24 fold enrichment (6-mer frequency, TF over GST control)"
same,binding signal,[2],"1.24 fold enrichment (6-mer frequency, TF over GST control)"
same,binding signal,[3],"1.24 fold enrichment (6-mer frequency, TF over GST control)"
same,binding signal,[4],"1.26 fold enrichment (6-mer frequency, TF over GST control)"
same,binding signal,[5],"1.18 fold enrichment (6-mer frequency, TF over GST control)"
same,binding signal,[6],"1.12 fold enrichment (6-mer frequency, TF over GST control)"
same,binding signal,[7],"1.34 fold enrichment (6-mer frequency, TF over GST control)"
same,binding signal,[8],"1.25 fold enrichment (6-mer frequency, TF over GST control)"
same,binding signal,[9],"1.15 fold enrichment (6-mer frequency, TF over GST control)"
same,binding signal,[10],"1.26 fold enrichment (6-mer frequency, TF over GST control)"
same,binding signal,[11],"1.18 fold enrichment (6-mer frequency, TF over GST control)"
same,binding signal,[12],"1.1 fold enrichment (6-mer frequency, TF over GST control)"
same,binding signal,[13],"1.24 fold enrichment (6-mer frequency, TF over GST control)"
same,binding signal,[14],"1.27 fold enrichment (6-mer frequency, TF over GST control)"
same,binding signal,[15],"1.37 fold enrichment (6-mer frequency, TF over GST control)"
same,binding signal,[16],"1.37 fold enrichment (6-mer frequency, TF over GST control)"
same,binding signal,[17],"1.25 fold enrichment (6-mer frequency, TF over GST control)"
same,binding signal,[18],"1.22 fold enrichment (6-mer frequency, TF over GST control)"
same,binding signal,[19],"1.19 fold enrichment (6-mer frequency, TF over GST control)"

# Source: publication PMC7862700, “An all-to-all approach to the identification of sequence-specific readers for epigenetic DNA modifications on cytosine”
